Assay outcomes from PubChem.
SKN-1 inh: C. elegans SKN-1 inhibition | inhibition, % at 21.8 µM | 360,000 tested, 0.49% active | C. elegans VP596 Pgst-4::GFP/RFP ratio, acrylamide-induced, 24 h;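 active = interference check ratio from 0.5 to 1.5 plus GFP to RFP signal ratio inhibition reaching or exceeding a fixed threshold, cut at about 30% in these data, passing the limit was not always enough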
PG9 binder: small molecules binding HIV-1 gp120 antibody PG9 | 360,000 tested, 0.43% active | AID 624416 | TR-FRET gp120-PG9 antibody binding | inhibition, % at 6.7 µM; in the data active = inhibition above about 8.5%
EP2 antag: inhibitors of human EP2 prostaglandin E2 receptor | AID 1422 | 260,000 tested, 0.52% active | C6 glioma cells expressing human EP2, cAMP TR-FRET; cells stimulated with saturating PGE2 | P43116 | inhibition, % at 25 µM;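 active = percent inhibition above 40 after rounding to a whole number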;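 note: rat C6 glioma host cells with rolipram phosphodiesterase inhibitor present; the protocol text gives 20 µM as final concentration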
NR1D1 modulator: modulators of human Rev-erb alpha DNA binding. P20393. Rev-erbα–FITC-DNA binding, fluorescence polarization, 90 min. activity, % at 10 µM. 370,000 tested, 0.79% active;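 active = activity above about 14%, limit read from the data; passing the limit was not always enough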
Target sequence (P20393 whole entry, looked up): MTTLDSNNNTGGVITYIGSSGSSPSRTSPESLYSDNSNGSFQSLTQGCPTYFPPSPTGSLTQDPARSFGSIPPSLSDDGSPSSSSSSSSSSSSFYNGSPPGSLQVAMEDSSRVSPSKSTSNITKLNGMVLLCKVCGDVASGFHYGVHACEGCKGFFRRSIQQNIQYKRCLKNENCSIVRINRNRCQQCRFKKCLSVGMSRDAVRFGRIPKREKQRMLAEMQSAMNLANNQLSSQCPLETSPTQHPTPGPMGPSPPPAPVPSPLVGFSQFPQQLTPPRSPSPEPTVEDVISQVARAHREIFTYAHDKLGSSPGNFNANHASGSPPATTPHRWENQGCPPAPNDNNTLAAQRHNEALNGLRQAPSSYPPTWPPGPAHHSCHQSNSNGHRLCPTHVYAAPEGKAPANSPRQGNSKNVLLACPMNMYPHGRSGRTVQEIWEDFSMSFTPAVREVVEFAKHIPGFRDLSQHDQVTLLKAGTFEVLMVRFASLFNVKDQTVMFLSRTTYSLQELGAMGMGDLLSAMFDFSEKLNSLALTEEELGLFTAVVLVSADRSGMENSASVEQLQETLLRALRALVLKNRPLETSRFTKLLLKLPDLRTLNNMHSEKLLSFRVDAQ
RAM inhibit: yeast RAM network inhibition. S. cerevisiae dse1pr::URA3 reporter, 5-FOA growth OD615, 2 d; analog-sensitive cbk1-as2 kinase mutant strain. inhibition, % at 50 µM. 190,000 tested, 1.8% active. AID 868;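 active = inhibition above a set limit, 3 SD over mean compound inhibition, cut at about 8.4% in these data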;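 note: inhibition rescues growth on 5-FOA so higher OD means more RAM inhibition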
EP2 mod: modulators of human EP2 prostaglandin E2 receptor; P43116; induction, % at 25 µM; EP2-expressing cells, cAMP HTRF FRET, PGE2 co-stimulation; 260,000 tested, 0.83% active;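 active = compounds whose cAMP rise, as percent of the full-agonist control response, exceeds 60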;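 note: rat C6 glioma line stably carrying human EP2 under a CMV promoter; the protocol text gives 20 µM as final concentration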
Numbers stand for hits; 0 = inactive; - = not tested or not shown. Most compounds without a hit are left out; they make up all but 2.9% or so of the library.

SMILES	SKN-1 inh	PG9 binder	EP2 antag	NR1D1 modulator	RAM inhibit	EP2 mod
CCc1nnc(NC(=O)c2ccc(OCc3c(C)noc3C)c(OC)c2)s1	0	0	0	0	0	0
CCc1nc(C)cn1S(=O)(=O)c1cc(OC)c(Cl)cc1OC	-	-	0	-	-	0
COc1ccc(N(CC(=O)Nc2ccc(C(N)=O)cc2)S(=O)(=O)c2ccc(C)c([N+](=O)[O-])c2)cc1	0	0	0	0	0	0
COc1ccc(-c2nnc(SCC(N)=O)o2)cc1OC	-	-	0	-	-	0
CN1CCc2cccc3c2C1Cc1ccc(O)c(O)c1-3 (configuration not stated)	0	0	60	0	-	0
COc1cc(OC)cc(C(=O)N[C@H](C(=O)OCc2cc(=O)oc3cc(C)ccc23)C(C)C)c1	0	0	0	0	0	0
CCOC(=O)c1c(N)nn(C(=O)C(C)C)c1-c1ccccc1	0	0	0	0	0	63
CC(C)Sc1nc(N)nc(-c2cccs2)c1C#N	40	0	0	0	0	0
CS(=O)CCNC(=O)c1cc(-c2ccc(F)cc2)no1 (configuration not stated)	-	-	0	-	-	0
CCCn1c(Cc2ccccc2)n[nH]c1=S	0	0	0	0	0	0
CSc1cccc(NC(=O)c2cccc3cccnc23)c1	65	0	-	0	-	-
O=C(Cc1ccccc1)Nc1cccc(N2C(=O)C=CC2=O)c1	0	0	133	0	0	0
O=C1c2ccccc2CCc2ccc(Br)cc21	36	0	-	0	-	-
O=C(CNC(=S)N(Cc1ccccc1)Cc1ccccc1F)NCCc1ccccc1	0	0	0	0	11	0
O=C1C=C(N2CCN(c3ccccn3)CC2)C(=O)c2c(O)ccc(O)c21	0	0	66.1	0	-	0
O=C1CCC(c2ccccc2)=NN1c1nc2ccccc2s1	-	-	56	-	-	0
O[C@@H](c1cc(-c2ccccc2)nc2c1ccc1ccccc12)[C@@H]1CCCCN1	-	-	84	-	-	0
CCN(CC)S(=O)(=O)c1ccc(Cl)c(NC(=O)c2cc(Cl)cc(Cl)c2)c1	0	0	0	0	0	0
N#CC1(Nc2ccc(-c3ccc(NC4(C#N)CCCC4)cc3)cc2)CCCC1	0	0	55	0	-	0
COc1ccc(NC(=S)Nc2ccc3nsnc3c2)cc1	0	0	42	0	0	0
CC(C)(C)C1CCc2c(sc(NC(=O)c3cccs3)c2C(N)=O)C1 (configuration not stated)	0	0	0	0	0	0
Oc1c(Cl)cc(Cl)c(Cl)c1CN1CCOCC1	0	0	-	0	-	-
N#C/C(=C\c1cccs1)Sc1nc2ccccc2s1	0	0	0	0	9.1	0
N#Cc1cc(-c2ccccc2)cnc1Sc1ccc(Cl)cc1	0	0	0	0	0	0
CCOC(=O)c1c(-c2cccs2)csc1N	0	0	0	0	0	0
SMILES	SKN-1 inh	PG9 binder	EP2 antag	NR1D1 modulator	RAM inhibit	EP2 mod
C=C1C(=O)CC2=C1[C@](Cc1ccc(F)cc1)(C(=O)OC)N(C(=O)c1ccccc1)C2	0	0	-	0	-	-
O=C(CSCC(=O)OCC(=O)c1ccc(Br)cc1)Nc1cccc2ccccc12	0	0	0	0	10	0
CCOC(=O)CCc1c(C)nc(SCCN2CCCC2)c(C#N)c1C	0	0	0	0	0	0
CN(Cc1ccccc1)C(=O)CSc1nc2ccccc2c(=O)n1Cc1ccco1	0	0	0	0	9.2	0
O=C(CSc1nc2nc3c(cc2c(=O)n1-c1ccccc1)CCCC3)Nc1cccc2ccccc12	0	0	0	0	0	0
CCN(CC)CCCNC(=S)N(CCO)Cc1cc2cccc(C)c2[nH]c1=O	-	-	0	-	-	0
CCC(NC(C)C)C(O)c1ccc(O)c(O)c1 (configuration not stated)	0	0	0	0	0	61
CCCCOc1ccc(C(=O)Nc2ccc(C)cc2[N+](=O)[O-])cc1	0	0	0	0	9.1	0
Cc1ccc(-c2noc(CN(C(=O)CCCCCN3C(=O)c4ccccc4C3=O)C(C)C)n2)cc1	0	0	0	0	9.8	0
Cc1cc2ccccc2n2c(SCC(=O)Nc3nc4c(s3)CCCC4)nnc12	-	-	0	-	-	0
CC(=O)Nc1ccc(S(=O)(=O)N(Cc2ccccc2)c2ccccc2F)cc1	0	0	0	0	0	64
CN(C)C(=O)CSc1nnc(-c2ccc(Br)cc2)n1C	-	-	0	-	-	0
COC(=O)c1cc2sccc2n1Cc1ccc(C)cc1	38	0	0	0	0	64
Oc1ccc(-c2nc3ccccc3s2)cc1	0	0	0	0	-	0
N#Cc1cc2cc3c(cc2nc1SCC(=O)Nc1cccc2ccccc12)OCCO3	-	-	0	-	-	0
O=C(CCCn1c(SCC(=O)c2ccc(Cl)cc2)nc2ccccc2c1=O)NCc1ccco1	0	0	0	0	8.5	0
CCOc1ccc2nc(SCC(=O)c3cccs3)sc2c1	0	0	0	0	0	0
COc1ccc(N(CC(=O)Nc2ccccc2C(N)=O)S(=O)(=O)c2ccc(C)c([N+](=O)[O-])c2)cc1	0	0	0	0	10.1	0
N#CCCn1cc(C(=O)Nc2ccc(C(=O)O)cc2)c(-c2cccs2)n1	0	0	0	0	0	0
Oc1ccc(Br)cc1C=Nc1ccc2c3c(cccc13)CC2	0	0	0	0	10.3	0
Oc1cc(O)c2c(c1)O[C@H](c1ccc(O)c(O)c1)[C@@H](O)[C@@H]2c1c(O)cc(O)c2c1O[C@@H](c1ccc(O)c(O)c1)[C@H](O)C2	-	-	51.1	-	-	0
Cc1noc(NS(=O)(=O)c2ccc(N/C=C\C(=O)c3ccccc3)cc2)c1C	0	0	0	0	0	0
O=C(/C=C/c1ccc(N2CCCCC2)c([N+](=O)[O-])c1)c1ccc(O)cc1	0	0	0	0	8.6	0
Cc1ccc(-c2cc(N)c(=O)n(C(C)C(=O)NCC3CCCCC3)n2)o1 (configuration not stated)	-	-	0	-	-	0
N=c1c(C(=O)NCc2ccccc2)cc2c(=O)n3ccccc3nc2n1Cc1ccco1	37	0	0	0	0	0
SMILES	SKN-1 inh	PG9 binder	EP2 antag	NR1D1 modulator	RAM inhibit	EP2 mod
O=C(Nc1ccccc1)N1N=C(c2ccc(F)cc2)CC1c1ccc(F)cc1 (configuration not stated)	0	0	0	0	9.6	0
CCOc1ccc(N(CC(=O)Nc2ccc3c(c2)OCCO3)S(=O)(=O)c2ccc(C)cc2)cc1	-	-	0	-	-	0
COc1ccc(NC(=O)C(=O)N2N=C3CCCCC3C2(O)C(F)(F)F)cc1 (configuration not stated)	0	0	0	0	0	61
O=C1CCc2cc(S(=O)(=O)Nc3cccc(-c4ccc(F)cc4)c3)ccc2N1	-	-	0	-	-	0
CCc1nnc(NC(=O)CSc2nnc(Cc3ccccc3)n2-c2ccccc2)s1	0	0	0	0	0	0
CCOc1ccccc1NC(=O)C(NCC1CCCCC1)c1ccccc1 (configuration not stated)	0	0	0	0	0	65
CCOc1ccccc1NC(=O)C1C2CCC(O2)C1C(=O)O (configuration not stated)	0	0	-	0	-	-
